Screens from PubChem.
An excerpt weighted towards active compounds, which were near 1.5% of everything screened.
rTrxR1 inhibitor: blocks rat thioredoxin reductase 1. AID 588453. recombinant rTrxR1, NADPH fluorescence consumption, selenite substrate. Potency, µM (highest dose often 114 µM), for inactives: at the top dose activity change, negative = inhibition, most hits filed as inhibitors. O89049. 1% of 390,000 active; also: potency is read from the fitted curve at half-maximal effect; nearly all actives have a fitted effect of over 65% in size
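Rat TrxR1 (90 nM in the dispensed reagent) was pre-reduced with 400 uM NADPH for 5 min at room temperature, then incubated with compound for 15 min. After 400 uM selenite was added, NADPH fluorescence (Ex 340/Em 450 nm) was followed for 8 min.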
Giardia kill: Giardia lamblia killing; Giardia lamblia trophozoite viability; activity change, % at 7.66 µM, hits read low; 0.15% of 340,000 active; AID 540267; in the data active = activity change below about -80%; inconclusive = between about -30% and that limit;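 also: parasites exposed to compound for two days anaerobically before the ATP read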
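Media and compound were dispensed first, then trophozoites at 100 cells/well; plates sat 48 hrs at 37 deg C without oxygen before ATP luminescence reagent was added and read after 15-30 min at room temperature.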
PI4K2A block: blocks human PI4K2A kinase activity | Q9BTU6 | purified PI4K2A, ADP-Glo luminescence, 1 h; stronger effect = lower value | activity change, negative = inhibition, % at 76.9 µM | 0.13% of 420,000 active; in the data active = activity change below about -50%; inconclusive = mostly about -30% to -49%;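 also: -100% = wells without enzyme as full effect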
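In this quantitative HTS, ADP production by PI4K2A was quantified luminescently after 1 h at ambient temperature; 100 microM adenosine served as plate-quality control.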
TrxR1 substrate: is turned over as a substrate by rat TrxR1; O89049; purified TrxR1 substrate turnover, NADPH consumption readout; Potency, µM (series often up to 114 µM), for inactives: at the highest dose activity change, negative = substrate turnover; 0.01% of 390,000 active; AID 588456; also: potency is read from the fitted curve at half-maximal effect; nearly all actives have a fitted effect of over 50% in size
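Rat TrxR1, dispensed at 90 nM, was prereduced with 400 uM NADPH (final) for 5 min at ~22 deg C, then incubated with compound 15 min before 400 uM selenite. A first-read NADPH fluorescence drop versus no-compound background flagged substrates.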
FBPA coupling cs: coupling enzyme interference in Giardia aldolase counter-screen. coupling enzyme system counterscreen, AmpLite Red fluorescence. activity change, negative = inhibition, % at 58.2 µM, hits read low. 0.67% of 290,000 active. AID 2472; in the data active = activity change below about -30%
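Activity here indicates interference with the coupling reaction, not aldolase inhibition. Compounds at 57.5 uM final met coupling enzymes for 10 min at RT; substrate and AmpLite Red detection followed, with a 525/598 nm fluorescence read after 20 min.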
GALK inhibitor: inhibitors of human galactokinase | P51570 | Purified GALK, Kinase-Glo residual ATP luminescence | Potency, µM (highest dose often 57.5 µM), without a hit: top-dose activity change, negative = inhibition, most hits filed as inhibitors | 0.007% of 270,000 active | AID 1868; also: potency is read from the fitted curve at half-maximal effect
Target sequence (P51570 whole entry, looked up): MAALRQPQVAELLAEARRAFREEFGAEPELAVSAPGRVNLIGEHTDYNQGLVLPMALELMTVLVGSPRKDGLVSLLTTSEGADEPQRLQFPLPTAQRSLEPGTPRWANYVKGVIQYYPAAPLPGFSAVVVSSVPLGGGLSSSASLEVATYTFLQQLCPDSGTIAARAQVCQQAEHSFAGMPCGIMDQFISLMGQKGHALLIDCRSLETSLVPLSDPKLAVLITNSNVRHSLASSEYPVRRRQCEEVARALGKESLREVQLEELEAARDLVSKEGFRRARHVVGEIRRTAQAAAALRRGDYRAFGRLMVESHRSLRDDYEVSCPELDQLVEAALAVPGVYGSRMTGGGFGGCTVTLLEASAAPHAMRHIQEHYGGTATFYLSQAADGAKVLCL
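Galactose (100 uM) and ATP (35 uM) were turned over by 5 nM GALK for 1 h at RT. Kinase-Glo Plus then converted the remaining ATP into a luminescent signal.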
The depositor's hits bear a star; ? = inconclusive; / = no result given; ! = not active in a repeat; [ ] = remark or other dose. Unless noted, calls follow the shape of the dose curve; as a rule, active = well fitted curve in the direction sought with a large enough effect; inconclusive = small, poorly fitted or top-dose-only effect, or another doubt; inactive = no such curve, though single readings can be large; an effect the other way counts as inactive or inconclusive. Unless noted, % is scaled to controls: 0 for no effect and ±100 for the full control effect.

SMILES	rTrxR1 inhibitor	Giardia kill	PI4K2A block	TrxR1 substrate	FBPA coupling cs	GALK inhibitor
O=C1C(=Cc2ccccc2Cl)CCc2ccccc21	/	/	-78*	/	/	/
O=C(CCl)c1cc2c3c(c1)CC(=O)N3CCC2	89µM*	-4	2	-11%	0	15%
COc1ccc(NC(C)=O)cc1S(=O)(=O)N1CCn2cccc2C1C (centres undefined)	50µM*	-4	0	-11%	/	/
Cc1cccc(NC(=O)C2CCCN(c3nc4ccccc4s3)C2)c1C (centres undefined)	1%	/	4	-1%	/	/
O=C(CNC(=O)c1ccccc1)Sc1ccccc1	13µM*	-24	9	4%	/	/
COc1ccc(C(=O)CCS(=O)(=O)c2ccc(F)cc2)cc1OC	/	/	/	/	/	0%
CCCc1ccc(/C=C2\C(=O)c3ccccc3C(O)=C2C(=O)OCC)cc1	/	/	/	/	-37*	-3%
COc1cc2c(NC3CCN(C)CC3)nc(N3CCCN(C)CC3)nc2cc1O	12%	/	/	27%	/	/
COc1cccc(NC(=O)c2ccc(-c3ccccc3[N+](=O)[O-])o2)c1	16µM*	7	0	-7%[57.1 µM]	2	2%
COc1ccc(N2C(=O)CC(Sc3nc4ccccc4s3)C2=O)cc1 (centres undefined)	2%[57.1 µM]	-23	1	-13%[57.1 µM]	-2	-2%
COc1ccc(N(CC(=O)N2CCc3ccccc3C2)S(=O)(=O)c2ccc(C)cc2)cc1Cl	8%	/	4	-3%	/	/
COC(=O)C(N)Cc1ccc(O)c(O)c1 (centres undefined)	-22%	23	2	-3%	-7	-2%
CCCc1cc(=O)[nH]c2nnc(SCC)n12	4%[57.1 µM]	/	0	0%[57.1 µM]	/	/
CN(C1=C(NC(=O)c2ccccc2)C(=O)c2ccccc2C1=O)C1CCS(=O)(=O)C1 (centres undefined)	50µM*	-21	-16	-3%	-62*	0%
[O-][n+]1c2ccccc2c2n1CCCN=C2c1ccc(Cl)cc1	12%	-84*	1	-2%	/	/
CCOC(=O)C1=C(C)c2ccccc2N(C(=O)OC)C1(C)C(=O)OCC (centres undefined)	35µM*	-13	-19	-2%	4	/
COc1cccc(-c2nc(C#N)c(N3CCN(C(=O)c4ccco4)CC3)o2)c1	140%	24	-7	182%	/	4%
CC(=O)Nc1cc(O)c2nonc2c1O	5.6µM*	-3	/	3.2µM*	/	/
COc1ccc(NC(=O)c2cc(S(=O)(=O)N3CCCC(C)C3)cn2C)c(OC)c1 (centres undefined)	21%[57.1 µM]	/	3	5%[57.1 µM]	/	/
NCCN1CCN(CC(=O)N2c3ccccc3C(=O)Nc3cccnc32)CC1	-1%[57.1 µM]	-18	0	10%[57.1 µM]	/	/
CN(C)c1ccc(C=Nc2ccc(/C=C3\C=Cc4ccccc43)cc2)cc1	-36%	/	/	-24%	/	/
CC(=O)Nc1ccc(N/C(=N\S(=O)(=O)c2ccccc2)c2ccccc2)cc1	-14%	28	-6	-12%	/	-2%
COc1ccc(OC)c(C2=NOC(C(=O)NCc3ccco3)C2)c1 (centres undefined)	28µM*	13	0	4%	2	2%
CC(C)C1=C2OC(N)=C(C#N)C(C#N)=C2C(C)CC1 (centres undefined)	-13%[57.1 µM]	8	1	41%[57.1 µM]	-39*	-1%
CC(=O)Nc1ccn(C2OC(C(COC(C)=O)NC(=O)C(C)NC(=O)OC(C)(C)C)C(OC(C)=O)C2OC(C)=O)c(=O)n1 (centres undefined)	13%[57.1 µM]	?	/	-1%	1	/
SMILES	rTrxR1 inhibitor	Giardia kill	PI4K2A block	TrxR1 substrate	FBPA coupling cs	GALK inhibitor
Cc1ccc(-c2ccccc2NC(=O)C2C3C=CC(C3)C2C(=O)O)o1 (centres undefined)	?	-9	-2	17%	-20	-2%
O=C(N/N=C/c1ccccc1)c1ccco1	-14%[57.1 µM]	16	-2	-7%[57.1 µM]	-1	1%
O=C1/C(=C\c2ccccc2)CN(C(=O)CCN2CCCCC2)C/C1=C/c1ccccc1	5µM*	9	-24	-9%	/	/
COc1ccc(CCNC(=O)CSc2ccc(-c3ccco3)nn2)cc1	-46%	14	5	13%	-5	4%
CCn1c(Cc2cccs2)nnc1SCC(=O)Nc1ccc(OCc2ccccc2)cc1	/	/	-1	/	/	/
Clc1cccc[n+]1CCCCCC[n+]1ccccc1Cl	56µM*	/	/	-8%	/	/
Cc1cccc(OCC(O)CNC(C)(C)C)c1C (centres undefined)	/	/	-1	/	/	/
CN1Cc2cc(C(=O)N3CCC(C4CCNCC4)CC3)ccc2NC(CC(=O)O)C1=O (centres undefined)	/	/	-2	/	/	/
Cc1ccc2nsnc2c1NC(=S)NC(=O)c1ccco1	?	-9	-18	0%[57.1 µM]	-45*	0%
O=S(=O)(O)c1ccc2c(N=Nc3ccc(S(=O)(=O)O)c4ccccc34)c(O)c(S(=O)(=O)O)cc2c1	71µM*	/	/	34%	/	/
O=C(N/N=C/c1cccc(Oc2ccccc2)c1)c1ccccc1Br	-3%	-20	1	-9%	-32*	-1%
C/C=C1\COC(C(=O)NCCOCCO)(C(F)(F)F)C=C1C=C1CCCCC1 (centres undefined)	1.6µM*	15	/	5%	0	/
CCCCOc1ccc(C(=O)Nc2cc(-c3cn4cccnc4n3)ccc2OC)cc1	16%[57.1 µM]	/	-4	13%[57.1 µM]	/	/
CC(C)c1ccc(OC[C@@H](O)CN2CCC(C(O)(c3ccccc3)c3ccccc3)CC2)cc1	/	/	-1	/	/	/
O=C(O)c1ccc2nc(-c3ccccc3)sc2c1	-11%	-5	-52*	-1%	11	0%
Cc1c(Cl)cnc(NC(=O)COC(=O)C(NC(=O)c2ccco2)C(C)C)c1Cl (centres undefined)	50µM*	11	-9	1%	0	-1%
CC(=O)Nc1nonc1-c1nc2ccccc2n1N(C(C)=O)C(C)=O	56µM*	3	1	24%	0	2%
CCOC(=O)[C@@]12CCC3=C1N(CCC3)C(=O)[C@H](CC(=O)NCc1cccc(C(F)(F)F)c1)C2	/	/	1	/	/	/
COc1ccc(OC)c(NC(=O)c2cccc3c2C(=O)N(C2CCCCC2)C3)c1	22µM*!	-16	3	7%	-1	-4%
CCOC(=O)C(=Cc1ccc(F)cc1)C(=O)OCC	/	/	/	/	1	-2%
